# Bioassay records: PubChem, National Center for Advancing Translational Sciences (NCATS)
# Shown are actives, neighbours in structure and some others; about 21% of the full set was active somewhere.
# RORg inh = qHTS for inhibitors of ROR gamma transcriptional activity; Nuclear receptor ROR-gamma (Mus musculus), P51450; Drosophila S2 Gal4-RORgamma UAS-luciferase reporter, 20 h; Potency, µM (titrated, usually from 53.6 µM), inactives show at the highest dose activity change, negative = inhibition, most hits filed as inhibitors; 310,000 tested, 5.4% active; AID 2551, 2010; further: potency means the concentration at half of the fitted maximal effect; nearly all actives have a fitted effect of over 60% in size
# Target sequence (P51450 whole entry, looked up, the tested form may be a part): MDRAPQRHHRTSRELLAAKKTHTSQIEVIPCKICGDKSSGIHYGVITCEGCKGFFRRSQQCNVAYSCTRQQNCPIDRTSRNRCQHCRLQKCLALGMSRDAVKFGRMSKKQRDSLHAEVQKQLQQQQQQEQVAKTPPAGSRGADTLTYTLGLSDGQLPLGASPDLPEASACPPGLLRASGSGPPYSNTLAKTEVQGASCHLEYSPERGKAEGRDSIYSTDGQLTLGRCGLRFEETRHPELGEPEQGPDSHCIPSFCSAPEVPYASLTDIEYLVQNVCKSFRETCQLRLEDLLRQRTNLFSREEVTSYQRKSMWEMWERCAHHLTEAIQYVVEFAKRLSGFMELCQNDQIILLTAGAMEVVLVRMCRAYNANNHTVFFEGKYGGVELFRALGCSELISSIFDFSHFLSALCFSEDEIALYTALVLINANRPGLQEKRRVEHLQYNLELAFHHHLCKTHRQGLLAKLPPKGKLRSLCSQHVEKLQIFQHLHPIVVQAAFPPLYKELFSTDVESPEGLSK
#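 Luminescence from a UAS-regulated Photinus luciferase reporter in stably transfected Drosophila Schneider cells is measured; decreased signal marks ROR gamma inhibition. Fusion expression is induced by 700 uM copper sulfate for 20 hr.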
# TDP1 cell noCPT = qHTS for Inhibitors of human tyrosyl-DNA phosphodiesterase 1 (TDP1): qHTS in cells in absence of CPT; 420,000 tested, 15% active; DT40 Tdp1-/- hTDP1 cells, no CPT, ATP luminescence, 48 h; Potency, µM (series often up to 46.2 µM), without a hit: at the highest dose activity change, negative = growth inhibition, hits mostly inhibitors; further: potency means the concentration at half of the fitted maximal effect; nearly all actives have a fitted effect of over 55% in size
#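 DT40 Tdp1-/-;hTDP1 cells, no CPT (DMSO vehicle only), 400 cells/well; compounds pin-transferred; ≥48 hr, 37 °C; CellTiter-Glo 30 min RT dark, luminescence read.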
# TDP1 cell CPT = qHTS for Inhibitors of human tyrosyl-DNA phosphodiesterase 1 (TDP1): qHTS in cells in presence of CPT. chicken DT40 Tdp1-/-;hTDP1 cells + 20 nM CPT, ATP luminescence, 48 h. Potency, µM (highest dose often 46.2 µM), without a hit: top-dose activity change, negative = growth inhibition, hits mostly inhibitors. 420,000 tested, 12% active; further: potency means the concentration at half of the fitted maximal effect; nearly all actives have a fitted effect of over 55% in size
#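 Cell growth measured by CellTiter-Glo luminescence after a minimum 48 h, 37 C compound exposure with 20 nM CPT in Tdp1-knockout DT40 cells stably expressing hTDP1, seeded 400/well; qHTS titration format.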
# Gal4-VP16 FLuc = VP16 counterscreen qHTS for inhibitors of ROR gamma transcriptional activity. Potency, µM (highest dose often 53.6 µM), without a hit: at the highest dose activity, negative = inhibition, actives largely listed as inhibitors. Drosophila S2 Gal4-VP16 UAS-luciferase, luminescence, 20 h. 310,000 tested, 3.5% active;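 further: Gal4-VP16 expression switched on by copper sulfate through the metallothionein promoter; potency means the concentration at half of the fitted maximal effect; nearly all actives have a fitted effect of over 50% in size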
# IL1B secr inh = qHTS for Inhibitors of Inflammasome Signaling: IL-1-beta AlphaLISA Primary Screen; THP-1 LPS/ATP IL-1B secretion, AlphaLISA, 16 h; active compounds read low; activity change, % at 57.5 µM; 360,000 tested, 4.7% active; AID 743279, 2014; in the data active means activity change below about -50%; inconclusive means mostly about -30% to -49%
#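 THP-1 cells pretreated 1 hr with compounds (up to 57.5 uM final), then stimulated with LPS (250 ng/mL final) plus ATP (1.25 mM final); secreted IL-1B measured by AlphaLISA after 16 hr, decreased signal indicating inhibition.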
# ELG1 repair inh = qHTS screen for small molecules that inhibit ELG1-dependent DNA repair in human embryonic kidney (HEK293T) cells expressing luciferase-tagged ELG1; 330,000 tested, 2.3% active; Potency, µM (top dose mostly 46.1 µM), without a hit: top-dose activity change, negative = inhibition, most hits filed as inhibitors; HEK293T ELG1-luciferase reporter, luminescence, 16 h; DNA damage induced by 5-fluorouridine; further: potency means the concentration at half of the fitted maximal effect; nearly all actives have a fitted effect of over 55% in size
#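 Overnight (16 hr) co-exposure of 2,000 cells/well to 5-fluorouridine and compound at 37 °C preceded detection. Luciferase was quantified via ONE-Glo luminescence; loss of signal denotes inhibition.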
# An asterisk follows results filed as active; ? = inconclusive; . = no result shown; [ ] = remark or other dose. Unless noted, the call rests on the fitted dose curve; in most records, active means well fitted curve in the direction sought with a large enough effect; inconclusive means small, poorly fitted or top-dose-only effect, or another doubt; inactive means no such curve, though single readings can be large; an effect the other way counts as inactive or inconclusive. On the % scale 0 is the no-effect control and ±100 the full control effect.
SMILES,RORg inh,TDP1 cell noCPT,TDP1 cell CPT,Gal4-VP16 FLuc,IL1B secr inh,ELG1 repair inh
C=CCc1cccc2cc(-c3nc4ccc(C(=O)O)cc4[nH]3)c(=O)oc12,.,-11.5%,1.3%,.,.,.
Cc1ccc(NC(=O)c2nn(C)c3c2CS(=O)(=O)c2ccccc2-3)c(Cl)c1,.,-28.7%,3.6%,.,.,.
CC(C)Cc1ccc(CC(=O)O)cc1,-13.0%[10 µM],8.3%,3.2%,-7.8%,.,.
CCOC(=O)N1CCc2c(sc3c2c(=O)n(CCc2ccccc2)c(=O)n3Cc2c(F)cccc2Cl)C1,.,25.9µM*,?,.,.,.
CNC(=O)c1ccc(NC(=O)c2nsc3ccccc23)cc1,.,?,-9.7%,.,.,.
CC(=NNC(=O)c1ccccc1N)c1ccccc1O,.,5.8µM*,5.17µM*,.,127.8,.
CCCNC(=O)C1(C)CCN(C(=O)c2cccc(Cl)c2)C1 (stereo unspecified),.,-1.8%,2.2%,.,15.3,.
Nc1ccc2nc(SCC(=O)Nc3ccc(N4CCOCC4)c(Cl)c3)sc2c1,?,23.1µM*,?,?,-27.9,11.3%
O=C(Cn1cnc2c(NCc3ccccc3)ncnc21)NCCc1cc2ccccc2[nH]1,.,-14.6%,-5.7%,.,-6.8,-28.6%
CCc1ccc2[nH]c(=O)c(CN(Cc3ccco3)C(=S)NCC3CCCO3)cc2c1 (stereo unspecified),2.1%,?,?,-2.6%,-115.4*,0.9%
CN(Cc1ccccc1)S(=O)(=O)c1nnc(NC(=O)c2ccccc2)s1,23.6%,-8.0%,-17.8%,-6.7%,-6.9,-0.8%
Cc1nc2ccccn2c1C(=O)NNS(=O)(=O)c1ccc(C(C)(C)C)cc1,17.3%,6.51µM*,8.2µM*,15.8µM*,1.9,?
O=C(N/N=C/c1c(O)ccc2ccccc12)Nc1ccccc1,.,14.6µM*,25.9µM*,.,84.7,.
C[C@@]12C(=O)N(Cc3ccco3)CC(=O)N1[C@H]1c3cc(Cl)ccc3OC[C@@H]1[C@@H]2c1ccccc1,.,?,?,.,?,-15.8%
Cc1ccc(C2C(C#N)=C(N)Oc3n[nH]c(-c4cccnc4)c32)o1 (stereo unspecified),-34.0%,-1.5%,-19.6%,-28.1%,6.0,-1.9%
COc1ccc(Nc2cc(C(=O)NCc3ccccc3OC)c3ccccc3n2)cc1,.,?,-19.6%,.,.,.
O=C(CCN1CCN(C(c2ccccc2)c2ccccc2)CC1)N/N=C/c1ccc(O)cc1O,14.1µM*,5.17µM*,6.51µM*,-19.4%,81.8,2.0%
Cc1cc(OCCOCCN(C)CCO)cc(C)c1Cl,-7.1%,?,?,-5.0%,-3.5,-3.5%
Cc1ccc(CCN=c2c([N+](=O)[O-])nn(-c3ccccc3)n2O)cc1,16.8%,?,?,-1.0%[10 µM],?,-7.0%
O=C(Nc1ccc(S(=O)(=O)N2CCCC2)cc1)C1CCCN1C(=O)c1cccs1 (stereo unspecified),1.1%,-18.8%,1.3%,-7.5%,-2.6,-0.7%
COc1cc(C(=O)Nc2ccn(C)n2)ccc1OC(F)F,.,-6.4%,-9.7%,.,-21.4,?
Cc1cc(C(=O)N/N=C/c2ccccc2)c(C)o1,-3.3%,-26.1%,-1.7%,1.2%,-15.1,?
CCc1nc2ccc(C(=O)O)cc2nc1CC,0.708µM*,-16.0%,-24.5%,?,0.0,?
COc1ccc(-n2nnnc2C(c2cc3ccccc3o2)N2CCN(C/C=C/c3ccccc3)CC2)cc1 (stereo unspecified),.,14.6µM*,23.1µM*,.,-16.1,.
Cc1cc2nnc(SCC(=O)NC3CCCCC3)n2c(N)n1,-19.2%,-0.5%,9.5%,6.9%,-7.9,-0.3%
SMILES,RORg inh,TDP1 cell noCPT,TDP1 cell CPT,Gal4-VP16 FLuc,IL1B secr inh,ELG1 repair inh
Cc1ccccc1CN(C)CC(=O)Nc1cccc(S(=O)(=O)N(C)c2ccccc2)c1,?,16.4µM*,20.6µM*,4.2%,16.7,?
CCn1c(=O)c2cc(C(=O)NC(C)C)sc2c2ccccc21,-1.0%,?,?,-1.9%,0.0,?
O=C(Cc1ccccc1)NCCC1=CCCCC1,18.0%,20.7%,2.1%,-5.6%,4.8,?
CC(C)CN1CC2(CCN(C(=O)c3cccc(F)c3)CC2)C1,-5.2%,1.5%,3.5%,10.0%,.,.
COc1ccc(/C=C/C(=O)N(C)C2CCS(=O)(=O)C2)cc1 (stereo unspecified),.,-9.0%,-16.2%,.,15.9,12.3%
CSC1=NC2(CC(c3ccccc3)Oc3cc(O)ccc32)CC(C)(C)N1 (stereo unspecified),-8.4%,20.6µM*,23.1µM*,-5.6%,0.6,-0.6%
C=CCC(CC=C)(CNC(=O)C(=O)Nc1cccc(C(F)(F)F)c1)c1ccccc1,.,20.6µM*,18.4µM*,.,.,.
CCn1c(=O)c2cc(C(=O)NC3CCCCCC3)sc2c2ccccc21,.,16.4µM*,16.4µM*,.,.,.
COCCCNC(=O)c1cnc2c(-c3ccc(F)cc3)c(C)nn2c1C,.,?,-6.6%,.,.,.
Cc1ccccc1-n1c(-c2ccoc2C)n[nH]c1=S,10µM*,?,?,?,37.4,?
CCC(=O)N1CCc2cc(Br)cc(S(=O)(=O)N3CCCCCC3)c21,-13.4%,?,?,-22.7%,23.9,-2.1%
COC1=C2C[C@H](C)C[C@H](OC)[C@@H](O)[C@@H](C)C=C(C)[C@H](OC(N)=O)[C@@H](OC)C=CC=C(C)C(=O)NC(=CC1=O)C2=O,.,0.0251µM*,0.0794µM*,.,.,.
Cc1ccc2c(c1)c1c(c(=O)n(Cc3ccccc3)c(=O)n1CC(=O)Nc1ccccc1F)n2C,.,?,-5.1%,.,.,.
O=C(NCc1ccccc1Cl)c1csc([C@@H]2O[C@H](CO)[C@H](O)[C@H](O)[C@H]2O)n1,.,-19.8%,-18.2%,.,0.0,.
COc1ccc(C(=O)C=Cc2ccc(OCc3ccccc3)c(OC)c2)cc1OC,.,4.61µM*,7.31µM*,.,-90.1*,.
COc1cccc(N2CCN(c3nc(C)c(C)c(=O)[nH]3)CC2)c1,23.4%,-10.8%,0.7%,-1.0%,23.4,-8.8%
CCOC(=O)[C@]12CCC=C1N(Cc1cccc3ccccc13)C(=O)[C@H](CC(=O)NCCCN1CCCC1=O)C2,.,?,?,.,-4.6,.
COc1cccc(C(=O)Nc2cc(-c3cn4cccnc4n3)ccc2C)c1OC,.,16.4µM*,?,.,.,.
